In the library only some 7% were active in any assay of this set; here they are far more common.
AHR act – human AHR activation | P35869 | AHR-responsive luciferase reporter cells, luminescence | activation, % at 5 µM | 2.5% of 320,000 active | AID 2796; in the data active means activation above about 47%;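 further: 0% = vehicle wells and 100% = reference agonist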
Target sequence (P35869 whole entry, looked up): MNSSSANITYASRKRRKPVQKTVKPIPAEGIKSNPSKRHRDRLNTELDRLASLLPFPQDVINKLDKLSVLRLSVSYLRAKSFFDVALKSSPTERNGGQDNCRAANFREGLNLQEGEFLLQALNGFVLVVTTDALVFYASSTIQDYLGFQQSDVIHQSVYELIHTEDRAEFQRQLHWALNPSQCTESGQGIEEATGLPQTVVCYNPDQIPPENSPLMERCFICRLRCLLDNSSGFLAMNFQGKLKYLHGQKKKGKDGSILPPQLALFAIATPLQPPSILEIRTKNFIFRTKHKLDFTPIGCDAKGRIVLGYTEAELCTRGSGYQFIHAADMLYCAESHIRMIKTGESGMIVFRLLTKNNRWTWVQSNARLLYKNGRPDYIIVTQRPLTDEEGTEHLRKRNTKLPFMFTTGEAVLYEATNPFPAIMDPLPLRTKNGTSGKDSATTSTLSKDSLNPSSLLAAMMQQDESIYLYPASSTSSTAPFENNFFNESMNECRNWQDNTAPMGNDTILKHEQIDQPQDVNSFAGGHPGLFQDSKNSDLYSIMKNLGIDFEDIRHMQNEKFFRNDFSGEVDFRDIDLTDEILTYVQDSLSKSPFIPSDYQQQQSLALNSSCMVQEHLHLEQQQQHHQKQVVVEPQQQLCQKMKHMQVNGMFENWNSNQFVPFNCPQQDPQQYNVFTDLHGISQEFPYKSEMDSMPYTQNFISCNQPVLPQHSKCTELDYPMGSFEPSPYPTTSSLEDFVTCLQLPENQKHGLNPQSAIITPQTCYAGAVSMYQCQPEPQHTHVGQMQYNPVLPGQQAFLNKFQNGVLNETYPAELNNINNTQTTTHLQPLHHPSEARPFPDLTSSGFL
rCAG RNA binder – molecules binding r(CAG) RNA repeats | r(CAG) RNA repeat, TO-PRO-1 dye displacement fluorescence | 1.3% of 370,000 active | inhibition, % at 3 µM;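 active means inhibition above the plate cutoff, the mean of all test compounds on that plate plus 3 SD, cut at about 35% in these data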;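 further: 0% = DMSO alone and 100% = 100 µM mitoxantrone as full dye displacement; higher means more dye released from RNA so lower well fluorescence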
GRIN3A LBD mod – modulators (binders) of human NR3A ligand-binding domain; NR3A LBD differential scanning fluorimetry, Tm shift; 0% = protein alone, 100% = glycine-bound protein; Tm shift relative to glycine control, % at 25 µM; 2.5% of 340,000 active;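 active means melting temperature shift of at least 10% of the positive control shift, at one fixed dose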
ADAM17 inh – ADAM17 inhibition, QFRET primary screen. P78536. recombinant ADAM17, EDANS/DABCYL FRET peptide cleavage. inhibition, % at 6.95 µM. 0.83% of 370,000 active. AID 720648;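 active means inhibition above the mean of compounds lying between control limits plus 3 SD, set per campaign, cut at about 8.5% in these data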;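 further: 0% = DMSO-only wells as the low control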
KLK7 zymogen act – activators of human kallikrein-7 zymogen. purified proKLK7, EDANS-DABCYL substrate fluorescence; 100% is mature enzyme control, 0% vehicle. activation, % at 7 µM. 0.9% of 370,000 active. AID 652039;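 active means activation above the mean of all tested compounds plus 3 SD, computed per campaign excluding outliers beyond control limits, cut at about 13% in these data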
ADAM10 inh – ADAM10 inhibition, QFRET primary screen | 0.62% of 370,000 active | AID 720582 | O14672 | recombinant ADAM10, EDANS/DABCYL FRET peptide cleavage, 3 h | inhibition, % at 7 µM;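 active means inhibition above a per-campaign cutoff equal to the mean of compounds falling between control-based bounds plus 3 SD, cut at about 20% in these data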;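 further: 0% = DMSO wells while the 100% control is not disclosed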
proKLK7 act conf – proKLK7 activation, confirmation. shares compounds with KLK7 zymogen act. purified proKLK7, EDANS-DABCYL substrate fluorescence; scaled: vehicle 0, mature enzyme 100. activation, % at 7 µM. 68% of 3,200 active. AID 686949;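 active means activation, as change over the incubation, above the mean of all tested compounds plus 3 SD, cut at about 13% in these data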
EDANS-DABCYL int – fluorescence interference counter-screen for KLK7 activators; shares compounds with KLK7 zymogen act; EDANS-DABCYL substrate fluorescence interference, no enzyme, 4 h; solvent 0%, active enzyme control 100%; activation, % at 7 µM; 80% of 3,200 active; AID 686952;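 active means activation above the all-compound mean plus 3 SD, ignoring values outside control-based bounds, cut at about 4.8% in these data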;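 further: value is the 4 h activation minus the activation read at time zero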
EDANS interf – optically interferes with EDANS-DABCYL fluorescence, kallikrein-7 activator counter-screen. shares compounds with KLK7 zymogen act. EDANS-DABCYL peptide fluorescence interference, no enzyme. EC50, µM. 20% of 250 active;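 active means compounds that raise the fluorescence signal in this interference counterscreen, with EC50 at or below 10 µM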;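 further: intact quenched peptide substrate alone read at 355 nm excitation and 520 nm emission; signal is fluorescence gain from T0 to T4 after four hours at room temperature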
Active calls of the source: *; i = inactive; . = not tested or not shown.

SMILES	AHR act	rCAG RNA binder	GRIN3A LBD mod	ADAM17 inh	KLK7 zymogen act	ADAM10 inh	proKLK7 act conf	EDANS-DABCYL int	others
CC(C)C1NC2(C(=O)c3ccccc3C2=O)C2C(=O)N(c3ccc(F)cc3)C(=O)C12 (stereo not given)	1	-9	-2	-43	20*	-104	1	-1
CN1C(=O)C2C(c3ccc(N(C)C)cc3)=NN(Cc3ccccc3)C2C1=O (stereo not given)	9	-4	1	-16	24*	-45	24*	32*
CCOC(=O)c1cnc2ccc(Br)cc2c1NCCO	2	2	-1	0	0	7	.	.
Oc1ccc2c(c1)OCC1(O)Cc3cc(O)c(O)cc3C21 (stereo not given)	.	-231	-1	-7	16*	-33	58*	57*
COc1ccc(-c2csc(=Nc3c(C)n(C)n(-c4ccccc4)c3=O)n2C(C)(C)C)cc1	-2	-3	-1	0	0	-1	.	.
O=C(c1nc2n(n1)C(c1ccc(Cl)cc1)C=C(c1ccccc1)N2)N1CCOCC1 (stereo not given)	2	-4	0	-48	54*	-143	-37	-34
CCn1c(Cc2cccs2)nnc1SCC(=O)Nc1ccccc1-c1ccccc1	.	1	.	1	1	3	.	.
CCOCCCNC(=O)c1ccc(CN2CCc3ccccc3C2)cc1	.	-2	.	-1	0	-4	.	.
CCOc1cc(C2C3=C(CCCC3=O)N(CCC(=O)O)C3=C2C(=O)CCC3)ccc1OS(=O)(=O)c1ccc(C)cc1	0	22	0	-456	20*	i	30*	32*
Cc1c(CC(=O)N2CCN(C(=O)C3COc4ccccc4O3)CC2)c(=O)oc2cc(O)c(Cl)cc12 (stereo not given)	-2	31	3	i	89*	i	64*	64*
COC(=O)c1nc2n(n1)C(c1cccc(Cl)c1)C1=C(CCCC1=O)N2 (stereo not given)	-1	4	1	-1	20*	-18	14*	19*
CC(=O)c1sc(-c2ccccc2)cc1NS(=O)(=O)c1ccc(C)cc1	5	9	-3	-2	-1	-12	.	.
CCOC(=O)c1sc2ccccc2c1NC(=O)c1coc2ccccc2c1=O	7	-1	-1	-4	1	-12	.	.
O=C(Cc1cccs1)N=Nc1c(O)[nH]c2ccc(Br)cc12	23	16	-3	2	0	-1	.	.
Cc1ccc(C(=O)COc2ccc3ccc(=O)oc3c2)cc1	-4	-2	0	-4	0	-15	.	.
CCc1cc2c(=O)c(-c3cscn3)coc2c(CN(C)C)c1O	30	19	-4	-241	30*	i	63*	71*
O=C(O)CNS(=O)(=O)c1ccc2c3c(cccc13)C(=O)N2	.	9	-1	-214	60*	i	73*	73*
CS(=O)(=O)N1CCC(C(=O)NCC2COc3ccccc3O2)CC1 (stereo not given)	.	1	.	-1	1	-1	.	.
C=CCn1c(N)c(C(=O)OC(C)CC)c2nc3ccccc3nc21 (stereo not given)	.	-1	-1	i	69*	i	-33	-19
COc1ccc(C(C(=O)N(C)C2CCCC2)N(Cc2ccc(F)cc2)C(=O)c2ncn[nH]2)cc1OC (stereo not given)	.	4	.	-4	0	-13	.	.
Nc1cc2ccccc2cc1NS(=O)(=O)N1CCCCC1	.	7	.	-22	-2	-71	.	.
COc1ccc(-c2c(NC(=O)C(C)C)n(C)c3ccccc3c2=O)cc1	0	-2	-2	-143	16*	-438	18*	20*
CC1C2CC(CC1(C)C)N(C(=O)Nc1ccc3nccnc3c1)C2 (stereo not given)	2	2	-2	-185	18*	i	-1	-1
CSc1ccc(/C=C/C(=O)OCC(=O)NC2CCCC2)cc1	.	2	.	-292	19*	i	-2	4
Cc1ccc(-n2c(SCC(=O)O)nc3sc4c(c3c2=O)CCCC4)cc1	0	25	0	3	0	-2	.	.
SMILES	AHR act	rCAG RNA binder	GRIN3A LBD mod	ADAM17 inh	KLK7 zymogen act	ADAM10 inh	proKLK7 act conf	EDANS-DABCYL int	others
O=C(NCc1ccccn1)[C@@H]1CCCN1C(=O)[C@@H]1CCCN1C(=O)c1ccc(Cl)cc1	.	-1	.	-6	0	-7	.	.
Cn1c(=O)c2nc(NCc3ccccc3)cnc2n(C)c1=O	-1	-4	-1	-136	15*	-470	30*	40*
CCC(C)NC(=O)c1cc2c(=O)n3ccccc3nc2s1 (stereo not given)	-2	-3	0	i	66*	i	61*	70*
CCC(=O)OCc1cc(=O)oc2ccc3ccccc3c12	0	4	-1	i	22*	i	-7	-19
CCN(CC)C(=O)[C@H]1C[C@H](CC(=O)NCCCn2ccnc2)C(=O)N2CCc3c([nH]c4cc(-c5ccco5)ccc34)[C@]12C	.	6	0	-58	95*	-209	69*	74*
Cc1cccn2c(=O)c(C=O)c(Sc3ncccn3)nc12	29	0	-1	-10	5	-29	.	.
CNc1cncc(-c2cccc(NS(C)(=O)=O)c2)n1	.	1	.	i	130*	i	45*	57*
CCCn1c(=N)c(C(=O)NCC2CCCO2)cc2c(=O)n3cccc(C)c3nc21 (stereo not given)	3	3	-2	i	83*	i	5	3
O=C(NCCCN1CCOCC1)c1cc2nc(-c3ccco3)cc(C(F)(F)F)n2n1	1	-4	-2	-136	15*	-380	14*	11*	EDANS interf=>70
COc1ccc(/C=N/n2cnnc2SCCO)cc1OC	5	-1	5	-4	1	-17	.	.
CNS(=O)(=O)c1cc(S(=O)(=O)NC)c2cccc3c2c1NC3=O	6	9	-1	-198	21*	i	21*	21*
CCn1nc2cc(C(=O)NCCc3cccs3)ccc2c1OC	33	-7	1	-196	18*	i	8	3
Nc1nc2ccc(Cl)cc2cc1C(=O)NC1CC1	.	2	.	-253	16*	i	12	8.8*
c1csc(CNc2nc(-c3cccs3)nc3ccccc23)c1	28	8	10	-1	0	-10	.	.
